# For some of these results: Potency and affinity values are given separately.
# Experiments:
# Design in all cases: scale not given: direction of the effect not stated beside the values
# [1] = biological target: Protein translocase subunit SecA (Escherichia coli (strain K12)) (UniProt P10408); experiment: Assay to Identify E. coli SecA ATPase Inhibitors; type: functional; details: 30 µM
# [2] = biological target: T1, Ubiquitin-activating enzyme e1, putative (Leishmania donovani (strain BPK282A1)) (UniProt E9BSI1); experiment: Leishmania donovani Ubiquitin Activating Enzyme (LdE1); type: functional; details: 30 µM
# T1 sequence (whole entry): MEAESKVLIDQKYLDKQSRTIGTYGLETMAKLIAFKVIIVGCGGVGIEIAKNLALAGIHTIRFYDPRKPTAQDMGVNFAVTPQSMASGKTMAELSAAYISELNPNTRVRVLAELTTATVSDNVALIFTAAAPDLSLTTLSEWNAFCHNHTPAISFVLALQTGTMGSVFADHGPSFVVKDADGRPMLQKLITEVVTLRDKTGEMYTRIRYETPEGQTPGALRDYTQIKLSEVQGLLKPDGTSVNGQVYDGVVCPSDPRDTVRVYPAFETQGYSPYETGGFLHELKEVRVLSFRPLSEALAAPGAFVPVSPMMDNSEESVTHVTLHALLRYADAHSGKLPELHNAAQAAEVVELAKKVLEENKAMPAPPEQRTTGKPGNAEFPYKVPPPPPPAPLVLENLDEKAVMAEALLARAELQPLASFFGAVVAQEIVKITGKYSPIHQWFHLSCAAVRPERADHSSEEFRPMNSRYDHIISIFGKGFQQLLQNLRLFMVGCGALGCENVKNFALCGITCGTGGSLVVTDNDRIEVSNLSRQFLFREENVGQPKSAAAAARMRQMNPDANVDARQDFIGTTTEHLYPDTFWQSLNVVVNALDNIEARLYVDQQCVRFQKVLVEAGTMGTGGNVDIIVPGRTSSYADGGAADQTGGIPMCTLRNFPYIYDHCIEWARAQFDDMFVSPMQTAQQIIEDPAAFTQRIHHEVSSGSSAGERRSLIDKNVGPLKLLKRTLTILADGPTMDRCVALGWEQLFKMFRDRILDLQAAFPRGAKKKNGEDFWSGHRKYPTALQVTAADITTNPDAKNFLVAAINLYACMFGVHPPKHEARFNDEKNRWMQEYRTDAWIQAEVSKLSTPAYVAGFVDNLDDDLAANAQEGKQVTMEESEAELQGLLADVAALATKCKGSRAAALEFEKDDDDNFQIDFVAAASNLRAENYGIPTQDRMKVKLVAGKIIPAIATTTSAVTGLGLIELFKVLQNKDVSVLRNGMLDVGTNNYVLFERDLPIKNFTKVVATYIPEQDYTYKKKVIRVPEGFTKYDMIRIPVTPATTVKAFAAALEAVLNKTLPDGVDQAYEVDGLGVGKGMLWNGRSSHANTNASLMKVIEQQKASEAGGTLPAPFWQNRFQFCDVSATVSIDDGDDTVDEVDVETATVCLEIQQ
# [3] = biological target: Sialic acid-binding Ig-like lectin 9 (Homo sapiens) (UniProt Q9Y336); experiment: Hs-Siglec9 ALPHAscreen SOP 20170721; details: 10 µM
# Sialic acid-binding Ig-like lectin 9 (Homo sapiens), sequence (Q9Y336 whole entry): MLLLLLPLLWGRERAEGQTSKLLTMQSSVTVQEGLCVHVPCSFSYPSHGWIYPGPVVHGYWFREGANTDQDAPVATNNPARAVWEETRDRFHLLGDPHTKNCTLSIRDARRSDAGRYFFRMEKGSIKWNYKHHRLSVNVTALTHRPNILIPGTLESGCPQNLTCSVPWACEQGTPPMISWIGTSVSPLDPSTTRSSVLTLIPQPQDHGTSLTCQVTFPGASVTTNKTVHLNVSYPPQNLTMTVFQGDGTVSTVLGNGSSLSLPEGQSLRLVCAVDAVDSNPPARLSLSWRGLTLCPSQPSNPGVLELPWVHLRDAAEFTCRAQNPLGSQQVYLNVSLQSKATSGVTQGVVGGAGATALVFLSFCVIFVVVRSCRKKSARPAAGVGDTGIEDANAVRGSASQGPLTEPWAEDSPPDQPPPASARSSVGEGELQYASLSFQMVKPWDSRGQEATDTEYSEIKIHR
# Trypanosoma cruzi = experiment: Trypanosoma cruzi phosphomannomutase and mannose-1-phosphate guanylyltransferase assay; type: functional; details: 10 µM
# [4] = biological target: T2, Arginase-2, mitochondrial (Homo sapiens) (UniProt P78540); experiment: in vitro enzyme assay to detect the production of urea directly proportional to the activity of Arginase II; type: functional; details: 33.3 µM; note: in the data most compounds retested in dose-response had high values
# T2 sequence (whole entry): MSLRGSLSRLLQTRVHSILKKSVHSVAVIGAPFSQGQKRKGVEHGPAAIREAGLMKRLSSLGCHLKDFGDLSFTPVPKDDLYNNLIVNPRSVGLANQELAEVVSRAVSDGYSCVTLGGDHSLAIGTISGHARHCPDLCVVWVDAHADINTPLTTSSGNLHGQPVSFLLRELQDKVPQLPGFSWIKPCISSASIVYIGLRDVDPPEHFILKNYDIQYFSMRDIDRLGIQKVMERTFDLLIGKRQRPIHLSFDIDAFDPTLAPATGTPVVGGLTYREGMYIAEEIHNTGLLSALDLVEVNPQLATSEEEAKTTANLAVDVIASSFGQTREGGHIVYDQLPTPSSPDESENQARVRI
# [5] = biological target: T3, Proteasome subunit beta (Trypanosoma cruzi) (UniProt O96673); experiment: Trypanosoma cruzi proteasome chymotrypsin-like activity (TcProtChymo) assay.; note: in the data most compounds retested in dose-response had high values; type: functional; details: 9.37 µM
# T3 sequence (whole entry): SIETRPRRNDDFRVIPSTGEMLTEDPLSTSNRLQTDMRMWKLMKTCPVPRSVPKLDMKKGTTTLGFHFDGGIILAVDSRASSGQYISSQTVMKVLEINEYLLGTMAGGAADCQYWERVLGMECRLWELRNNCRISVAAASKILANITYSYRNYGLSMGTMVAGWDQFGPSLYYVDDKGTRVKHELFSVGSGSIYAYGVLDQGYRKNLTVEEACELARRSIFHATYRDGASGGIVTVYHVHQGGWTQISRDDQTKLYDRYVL
# Homo sapiens = organism: Homo sapiens; experiment: To identify inhibition of the IFN signalling (Jak-Stat) pathway via expression of an eGFP reporter gene under the control of an IFN-stimulated response element (ISRE) containing MxA promoter.; type: functional; details: 30 µM
# [6] = biological target: T4, Tyrosyl-tRNA synthetase, putative (Trypanosoma cruzi (strain CL Brener)) (UniProt Q4DSP6); experiment: Trypanosoma cruzi tyrosyl tRNA synthetase (TcYRS) _High Tyrosine SOP; type: functional; details: 30 µM; note: in the data most compounds retested in dose-response had high values
# T4 sequence (whole entry): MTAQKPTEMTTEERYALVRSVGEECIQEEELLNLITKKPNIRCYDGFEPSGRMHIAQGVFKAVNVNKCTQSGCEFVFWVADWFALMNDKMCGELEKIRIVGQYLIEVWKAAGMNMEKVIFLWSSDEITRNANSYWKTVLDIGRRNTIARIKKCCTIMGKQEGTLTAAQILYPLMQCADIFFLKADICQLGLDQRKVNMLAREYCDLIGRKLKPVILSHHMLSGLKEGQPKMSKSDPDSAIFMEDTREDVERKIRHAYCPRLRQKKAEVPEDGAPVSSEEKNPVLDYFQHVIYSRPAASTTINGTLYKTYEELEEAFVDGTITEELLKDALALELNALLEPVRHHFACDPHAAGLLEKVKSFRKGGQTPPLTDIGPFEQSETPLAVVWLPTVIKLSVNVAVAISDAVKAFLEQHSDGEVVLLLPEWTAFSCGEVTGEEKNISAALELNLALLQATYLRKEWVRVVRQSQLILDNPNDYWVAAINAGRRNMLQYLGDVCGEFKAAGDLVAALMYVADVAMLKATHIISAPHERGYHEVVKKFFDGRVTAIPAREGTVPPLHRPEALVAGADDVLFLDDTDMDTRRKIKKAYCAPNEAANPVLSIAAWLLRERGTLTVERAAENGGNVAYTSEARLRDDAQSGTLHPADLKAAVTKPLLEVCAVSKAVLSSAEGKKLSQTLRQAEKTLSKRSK
# [7] = biological target: T4, Tyrosyl-tRNA synthetase, putative (Trypanosoma cruzi (strain CL Brener)); experiment: Trypanosoma cruzi tyrosyl tRNA synthetase (TcYRS) SOP; type: functional; details: 30 µM
# [8] = biological target: Chromo domain-containing protein 1 (Saccharomyces cerevisiae (strain ATCC 204508 / S288c) (Baker's yeast)) (UniProt P32657); experiment: ScCHD-1 Enzyme Inhibition Assay; type: functional; details: 30 µM; note: in the data most compounds retested in dose-response had high values
# Chromo domain-containing protein 1 (Saccharomyces cerevisiae (strain ATCC 204508 / S288c) (Baker's yeast)), sequence (P32657 whole entry, the tested form may be a part): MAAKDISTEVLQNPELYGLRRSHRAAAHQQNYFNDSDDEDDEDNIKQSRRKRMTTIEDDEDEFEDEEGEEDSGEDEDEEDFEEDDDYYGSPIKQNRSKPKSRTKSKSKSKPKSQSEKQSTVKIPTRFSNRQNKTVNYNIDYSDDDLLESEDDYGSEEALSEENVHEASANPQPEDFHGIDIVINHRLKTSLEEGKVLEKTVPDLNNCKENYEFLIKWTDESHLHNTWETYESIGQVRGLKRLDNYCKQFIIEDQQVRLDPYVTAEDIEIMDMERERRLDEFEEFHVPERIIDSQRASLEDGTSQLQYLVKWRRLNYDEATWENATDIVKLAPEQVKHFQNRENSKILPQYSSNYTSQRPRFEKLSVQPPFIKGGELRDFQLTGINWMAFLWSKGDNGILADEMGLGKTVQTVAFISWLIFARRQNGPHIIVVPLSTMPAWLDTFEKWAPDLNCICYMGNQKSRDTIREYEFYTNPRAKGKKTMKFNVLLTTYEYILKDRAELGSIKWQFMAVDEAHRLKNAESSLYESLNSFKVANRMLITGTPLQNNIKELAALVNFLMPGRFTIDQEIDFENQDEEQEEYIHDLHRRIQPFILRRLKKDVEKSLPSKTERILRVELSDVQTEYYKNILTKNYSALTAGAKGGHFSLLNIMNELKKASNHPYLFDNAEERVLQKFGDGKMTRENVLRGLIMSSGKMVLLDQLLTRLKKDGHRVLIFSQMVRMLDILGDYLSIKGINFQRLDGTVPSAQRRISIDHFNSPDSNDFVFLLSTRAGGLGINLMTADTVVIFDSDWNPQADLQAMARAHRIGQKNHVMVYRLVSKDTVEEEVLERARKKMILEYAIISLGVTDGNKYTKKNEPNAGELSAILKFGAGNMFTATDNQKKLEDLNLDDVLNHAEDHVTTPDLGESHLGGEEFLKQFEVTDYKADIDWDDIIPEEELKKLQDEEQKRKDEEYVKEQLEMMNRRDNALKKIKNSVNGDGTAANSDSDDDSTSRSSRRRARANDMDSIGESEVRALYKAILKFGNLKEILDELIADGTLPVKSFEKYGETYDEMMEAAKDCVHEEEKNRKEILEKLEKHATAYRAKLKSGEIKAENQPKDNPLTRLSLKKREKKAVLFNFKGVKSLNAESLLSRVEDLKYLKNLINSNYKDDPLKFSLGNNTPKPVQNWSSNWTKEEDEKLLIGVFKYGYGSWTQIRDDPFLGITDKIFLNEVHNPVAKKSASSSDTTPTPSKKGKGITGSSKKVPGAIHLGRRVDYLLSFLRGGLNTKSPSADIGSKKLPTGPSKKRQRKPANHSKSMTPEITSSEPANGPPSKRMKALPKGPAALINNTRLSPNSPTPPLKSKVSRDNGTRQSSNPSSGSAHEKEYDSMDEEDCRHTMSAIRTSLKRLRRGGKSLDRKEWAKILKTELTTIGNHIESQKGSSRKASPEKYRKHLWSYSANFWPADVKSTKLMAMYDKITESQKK
# Protein translocase subunit SecA (Escherichia coli (strain K12)), sequence (P10408 whole entry): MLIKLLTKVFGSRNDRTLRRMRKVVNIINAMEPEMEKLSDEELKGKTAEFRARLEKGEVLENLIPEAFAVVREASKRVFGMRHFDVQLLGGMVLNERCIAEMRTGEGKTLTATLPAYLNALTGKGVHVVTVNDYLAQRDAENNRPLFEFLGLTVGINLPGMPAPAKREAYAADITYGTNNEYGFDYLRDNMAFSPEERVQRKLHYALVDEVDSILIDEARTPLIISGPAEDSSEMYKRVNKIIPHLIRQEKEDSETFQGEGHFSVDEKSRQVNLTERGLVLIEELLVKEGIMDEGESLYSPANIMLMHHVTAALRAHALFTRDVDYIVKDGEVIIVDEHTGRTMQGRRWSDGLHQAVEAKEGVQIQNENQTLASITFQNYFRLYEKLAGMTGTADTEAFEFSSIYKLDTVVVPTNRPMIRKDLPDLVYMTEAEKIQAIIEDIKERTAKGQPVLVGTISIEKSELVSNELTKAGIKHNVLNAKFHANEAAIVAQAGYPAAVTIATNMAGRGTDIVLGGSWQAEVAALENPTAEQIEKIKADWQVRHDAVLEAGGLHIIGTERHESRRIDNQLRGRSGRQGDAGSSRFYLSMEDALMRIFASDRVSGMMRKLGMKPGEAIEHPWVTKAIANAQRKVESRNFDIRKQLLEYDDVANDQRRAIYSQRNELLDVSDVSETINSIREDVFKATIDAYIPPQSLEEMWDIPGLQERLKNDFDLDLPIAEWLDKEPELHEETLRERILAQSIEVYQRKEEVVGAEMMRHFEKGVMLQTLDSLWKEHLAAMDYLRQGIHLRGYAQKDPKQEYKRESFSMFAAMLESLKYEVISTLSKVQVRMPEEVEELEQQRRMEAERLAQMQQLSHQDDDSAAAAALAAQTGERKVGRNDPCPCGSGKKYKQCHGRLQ
Structure (SMILES),Percent Effect [1],Percent Effect [2],Percent Effect [3],Percent Effect (Trypanosoma cruzi),Percent Effect [4],Percent Effect [5],Percent Effect (Homo sapiens),Percent Effect [6],Percent Effect [7],Percent Effect [8]
COCc1cccc(NS(=O)(=O)c2cc(C(=O)O)cs2)c1,-3.18%,5.13%,-6.44%,2.91%,2.46%,8.11%,4.97%,3.35%,13.2%,-5.54%
Cc1ccc(-c2nnc(CNCCn3cc(C)cn3)o2)cc1,0.127%,7.79%,7.81%,-0.56%,1.02%,6.67%,-6.58%,4.9%,11.8%,-4.71%
Cc1nccn1-c1cccc(C2CCCN(C(=O)c3cc[nH]n3)C2)n1 (stereo not given),0.661%,25.3%,-9.09%,0.395%,-3.98%,17.9%,32.9%,1.06%,10%,-7.28%
CCN1CCO[C@]2(CCC[C@H]2COCc2csc(C)n2)C1,-5.1%,-1.3%,11%,-0.292%,-7.29%,3.27%,-2.57%,3.68%,5.13%,-0.161%
Cc1ccc([C@@H]2CN(C(=O)c3cccnn3)C[C@H]2NC(=O)C2CC2)cc1,-10.6%,5.41%,16.9%,4.17%,4.54%,13.2%,3.04%,5.85%,19.5%,-1.62%
CCC1c2ccsc2CCN1C(=O)NCc1ccccn1 (stereo not given),-3.49%,20.5%,-10.3%,4.6%,4.1%,10.2%,10.8%,5.26%,22.9%,-7.76%
CCSCCC(=O)NS(=O)(=O)c1ccc2c(c1)OCCO2,-2%,10.3%,-9.92%,-1.97%,1.23%,4.69%,9.19%,2.39%,10.8%,-1.85%
Cc1cc(-c2cnn(CCNC(=O)C3CC3)c2C2CC2)on1,-4.16%,4%,-5.41%,-1.77%,-1.77%,5.91%,17.8%,-3.17%,0%,-25.2%
O=C(CO)N1CCc2onc(Cn3cccn3)c2C1,-5.41%,3.9%,3.29%,1.27%,-1.62%,7.5%,-4.61%,2.63%,5.13%,0.404%
Cc1ccccc1-c1noc(CN2CCn3c(nnc3C3CC3)C2)n1,-6.21%,-25.6%,-13.3%,-3.1%,-0.41%,5.21%,15.8%,0.478%,1.21%,-7.86%
CCc1nc(C2CCCN2CCc2ccccn2)no1 (stereo not given),0.816%,20.5%,-18.3%,5.35%,1.23%,18.7%,23.6%,10.1%,20.5%,-7.66%
Cn1cc(CN2CCC3(CC(=O)N(c4ccc5c(c4)OCO5)C3)C2)cn1 (stereo not given),-2.97%,1.3%,-2.34%,1.85%,-2.43%,-1.15%,4.19%,4.74%,5.13%,-0.178%
Cc1cc(C(=O)NCc2ccc(N3CCCC(C(N)=O)C3)cc2)[nH]n1 (stereo not given),-7.13%,10.7%,-2.98%,-3.21%,-0.887%,16.2%,14.9%,0.526%,5.13%,-7.84%
Cc1ccc(-c2nc(CN3CCn4c(nnc4C4CC4)C3)cs2)o1,2.56%,0%,-11.3%,-0.0939%,-2.87%,16.3%,35.1%,5.26%,10.8%,-4.37%
CCOc1c(Cl)cccc1NCc1cc(C)on1,-0.827%,12.8%,-8.13%,-1.6%,2.05%,15.1%,25.9%,8.13%,22.9%,-1.3%
Cc1c(F)cc(C(=O)O)cc1S(=O)(=O)Nc1cccc(C(F)F)c1,-2.31%,-2.56%,2.65%,1.03%,0.41%,6.23%,11.6%,-1.44%,-3.61%,-0.222%
NC(=O)CN1CCC(NC(=O)Nc2nccs2)CC1,-1.25%,15.4%,-19.1%,9.11%,-0.82%,13.1%,5.92%,1.44%,20.5%,-8.95%
O=c1c(-c2ccnc(NC3CCOCC3)n2)cnc2sc(Cl)cn12,5.59%,16%,-4.95%,-8.63%,-2.66%,17.7%,12%,1.58%,0%,-10.8%
Cc1nsc(NC(=O)N2CCN(Cc3ccc(F)cc3)C(=O)C2)n1,-3.7%,-10.8%,-0.0827%,-0.291%,3.85%,4.45%,5.1%,2.66%,2.44%,3.97%

# — ChEMBL document CHEMBL3988442, “University of Dundee, Small-Polar-MMV Screening Library” (2021)
